Screening results from PubChem BioAssay.
FMDV inh – blocks foot and mouth disease virus; FMDV antiviral cell-based qHTS; Potency, µM (series often up to 57.9 µM), inactives show top-dose activity change, negative = inhibition, most hits filed as inhibitors; actives 1.2% (n = 410,000); AID 1159524; calls by dose curve; tested in HEK293T cells; also: read-out not given here; potency is read from the fitted curve at half-maximal effect; % is scaled to controls: 0 for no effect and ±100 for the full control effect; nearly all actives have a fitted effect of over 45% in size
Cycloheximide cs – counter-screen hit for Shiga toxin inhibitors, cycloheximide; cell reporter, cycloheximide protein synthesis inhibition counterscreen; max response, %; actives 12% (n = 300,000); AID 2314; in the data active = max response mostly above about 13%, no sharp cut-off; inactive = mostly below about 14%; also: read at 38.3 µM for the half of the compounds with a filed dose; 0% is about no effect
MARV entry inh – Marburg virus entry inhibition | Marburg virus pseudotyped entry inhibition, cell reporter | Potency, µM (highest dose often 37.8 µM), for inactives: at the highest dose activity change, negative = inhibition, actives largely listed as inhibitors | actives 1.8% (n = 300,000) | AID 540276; calls by dose curve; tested in HEK293 cells; also: potency is read from the fitted curve at half-maximal effect; % is scaled to controls: 0 for no effect and ±100 for the full control effect
Shiga inhibitor – blocks Shiga toxin action in Vero cells | Vero cells, Shiga toxin protein synthesis inhibition reporter | inhibition, % at 38.7 µM | actives 9.2% (n = 290,000); in the data active = inhibition mostly above about 28%, no sharp cut-off; inactive = mostly below about 43%; also: 0% is about no effect
HCV inhibitor – inhibitors of hepatitis C virus infection | AID 651820 | actives 3.4% (n = 340,000) | Huh7.5.1 HCVcc-Cre infection, luciferase reporter, 44 h | Potency, µM (highest dose often 41.8 µM), for the others: at the highest dose activity change, negative = inhibition, usual class: inhibitors; active = well fitted inhibition curve with a large enough effect; inconclusive = small, poorly fitted or top-dose-only effect, or another doubt; inactive = no such curve, though single readings can be large or run the other way; also: potency is read from the fitted curve at half-maximal effect; % is scaled to controls: 0 for no effect and ±100 for the full control effect
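Luciferase read-out (15 sec integration) after a 15 min room-temperature substrate step quantifies HCVcc-Cre infection. Cells, 1,000 per well, had compound added 4 h post-plating, then virus at ~0.5 moi, and were cultured 44 h.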
LASV entry inh – blocks Lassa virus binding to or entry into cells. Lassa virus pseudotype entry inhibition, cell reporter. Potency, µM (series often up to 37.9 µM), inactives show top-dose activity change, negative = inhibition, usual class: inhibitors. actives 1.2% (n = 300,000). AID 540256; calls by dose curve; tested in HEK293 cells; also: potency is read from the fitted curve at half-maximal effect; % is scaled to controls: 0 for no effect and ±100 for the full control effect; nearly all actives have a fitted effect of over 50% in size
Numbers without * were called inactive; ? = inconclusive; · = no result given; + = active, no number; ! = repeats disagree; [ ] = another dose, or the depositor's remark. Compounds with a hit are over-represented: about 13% of the library has one in this group of screens.

SMILES	FMDV inh	Cycloheximide cs	MARV entry inh	Shiga inhibitor	HCV inhibitor	LASV entry inh
CC(C)(C)c1ccc(S(=O)(=O)NCc2ccc(C(=O)N3CCCC3)cc2)cc1	15%	-3	-17%	-13	-10%	?
O=C(CCCc1c[nH]c2ccccc12)Nc1ccc(S(=O)(=O)Nc2ncccn2)cc1	-10%	1	-5%[46.1 µM]	-9	8%	15%
Cc1cc(C)c(CN2CCN(CCCn3cnc(C(=O)Nc4ccc(C)c(C)c4)n3)CC2)c(C)c1	?	·	-3%	·	?	·
COc1ccc(Cl)cc1NC(=O)C1COc2ccccc2O1 (configuration not stated)	36%	38*	·	45*	-21%	·
Cc1ccc(C(=O)/C=C/c2cn(CN3CCN(C)CC3)c3ccccc23)cc1	51%	35*	?	85*	?	-4%
CCSc1nc2c(c(=O)[nH]c(=O)n2C)n1CC(O)COc1ccccc1C (configuration not stated)	20µM*	-5	?	-6	?	-4%
O=C(COc1cccc2cccnc12)Nc1cccc(S(=O)(=O)N2CCCC2)c1	?	·	·	·	10µM*	·
Nc1n[nH]c(-c2ccc(F)cc2)n1	20%	8	7%	13	8%	16%
CC1CCCC(N2CCN(C(=O)c3cccc(F)c3)CC2)C1 (configuration not stated)	·	-3	12%	-4	6%	-8%
COc1ccc(Nc2cc(C)c3ccc(O)cc3n2)cc1	4%	46*	·	52*	?	·
O=C1NC(=O)C(=Cc2ccc3ccccc3c2)C(=O)N1	-15%	-3	·	-6	13%	·
N#C/C(=C/C1=C(N2CCOCC2)C(=C/c2cccc([N+](=O)[O-])c2)/CC1)C(=O)Nc1ccccc1F	0%	·	7%	·	?	9%
O=C(COC(=O)c1ccccn1)Nc1c(Cl)cccc1Cl	-4%	-5	28%	38	9%	5%
Cc1cc(NC(=O)c2ccc(S(=O)(=O)N3CCc4ccccc43)cc2)no1	?	19	18%	-13	25%	?
C=CCSc1nnc(-c2ccccc2N=Cc2c(C)[nH]n(-c3ccccc3)c2=O)c(=O)[nH]1	0%	23*	?	56	?	6%
CC(C)OC(=O)c1cc2c(ccn2C)n1CC(=O)N(Cc1ccccc1)c1ccccc1	-21%	-2	2.5µM*	45	?	3.2µM*
COc1ccc(C(=O)Nc2ccccc2N2CCN(C(=O)c3ccccc3)CC2)cc1Br	-16%	-1	?	-7	10µM*	?
CCn1ccc(C(=O)Oc2ccc(C(C)C)cc2)n1	·	36*	12%	71*	-5%	4%
Cc1c(C(=O)N2CCCC2)sc(NC(=O)c2ccc(Cl)cc2)c1C#N	-12%	-1	-13%	5	7%	-13%
Cn1c2ccccc2c(=O)c2c(=O)n(C3CCCCC3)c(-c3cccs3)nc21	-26%	2	-28%	25	10µM*	-26%
CCC1CCC(C(=O)NNC(=O)c2cc(-c3ccco3)[nH]n2)CC1 (configuration not stated)	1%	-2	0%[46.1 µM]	-12	24%	-3%
O=C(COC(=O)c1ccc(Cl)nc1)Nc1cccc(S(=O)(=O)N2CCCCC2)c1	-22%	·	·	·	-1%	·
O=C(C1CCC(=O)N(C2CC2)C1)N1CCC(Oc2cccc(C(F)(F)F)c2)CC1 (configuration not stated)	-15%	24*	·	17	?	·
COc1ccc(C(C[N+](=O)[O-])c2c(-c3ccccc3)cc3ccccn23)cc1OC (configuration not stated)	?	-1	?	-12	-23%	-5%
Cc1ccc(C(=O)Nc2ccc(C(=O)N/N=C/c3ccncc3)cc2)cc1	·	18	·	12	·	·
SMILES	FMDV inh	Cycloheximide cs	MARV entry inh	Shiga inhibitor	HCV inhibitor	LASV entry inh
COc1ccc2oc(C(=O)CCC(=O)O)c(N)c2c1	-5%	0	·	-3	20%	·
COc1ccc(Cl)cc1C(=O)Nc1nc(C)cc(C)n1	-8%	7	·	·	-8%	·
COc1cc2cc(Br)cc(Br)c2nc1C	-14%	-2	-1%	-8	11µM*	0%
O=c1c2c3c(sc2n(CCN2CCCCC2)c(=O)n1Cc1ccco1)CCCCC3	-9%	8	16µM*	-5	?	10%
O=[N+]([O-])c1c(NCc2ccccc2)cc(N2CCc3ccccc3C2)c2nonc12	-17%	-3	?	20	1.4µM*	-2%
CCC(=O)c1ccc(OCC(=O)c2ccc3c(c2)NC(=O)CO3)cc1	-8%	-2	·	-4	-14%	·
C[C@@]12C(C[C@H](O)[C@@]34C[C@@H](CCC13)[C@@H](CO)C4=O)[C@](C)(C(=O)O)CC[C@@H]2O (some centres not stated)	-22%	·	·	·	·	·
COc1ccc(Cl)cc1NC(=O)CN1CCN(S(=O)(=O)N2CCOCC2)CC1	?	-3	-5%[46.1 µM]	15	-22%	-16%
Oc1cccc2ccc(Nc3ccccn3)nc12	0%	113*	?	+	1.1µM*	23µM*
CC(=O)c1cc(C(=O)N2CCc3c([nH]c4ccccc34)C2C2CCCCC2)[nH]n1 (configuration not stated)	27%	8	·	34	-7%	·
COc1ccc(CCNC(=O)c2cccs2)cc1	14%	32*	?	48*	-20%	?
O=C(Nc1c(C(=O)N2CCC(N3CCCCC3)CC2)oc2ccccc12)c1ccc(F)cc1	24%	-2	·	-7	13µM*	·
COc1cc(C=O)ccc1OCCCOc1ccccc1C(=O)O	8.9µM*	-8	?	-27	-13%	?
CCOC(=O)C1CCN(c2cc3c(cc2NC(=O)c2ccccc2OCC)n(C)c(=O)n3C)CC1	?	6	·	-10	?	·
O=C(N/N=C/c1cc(Br)ccc1O)Nc1ccccc1	46%	-2	?	76*	-23%	-23%
O=C(OCC(=O)c1cccs1)c1ccccc1	48%	31*	4%	51	11%	?
Nc1ncnc2c1ncn2[C@@H]1O[C@H](COP(=O)(O)O)[C@@H](O)[C@H]1O	5%	1	·	-5	0.56µM*	·
COC(=O)c1sc2nc(CSc3nc4ccc(C)cc4[nH]3)[nH]c(=O)c2c1C	-2%	-5	-6%	-6	13%	-10%
Cc1ccc(NC2c3ccccc3C(=O)N2c2cccnc2)cc1 (configuration not stated)	-7%	1	4%[46.1 µM]	1	12%	3%
COc1ccc(NC(=O)CSc2ccc(-c3sc(C)nc3C)nn2)cc1	?	12	4%	-5	?	?
O=C(Nc1ccc(Br)cc1)c1ccc(Cl)c(S(=O)(=O)N2CCCCCC2)c1	28µM*	·	·	·	·	?
CCc1ccc(/C=C/C(=O)c2ccc(N3CCOCC3)cc2)cc1	-17%	15*	-15%	+	?	-11%
COc1ccc(S(=O)(=O)Nc2ccccc2C(=O)NC2CC2)cc1NC(C)=O	8%	·	·	·	1%	·
CC(Nc1nc(N2CCNCC2)nc2ccccc12)c1ccccc1 (configuration not stated)	?	0	?	-7	10µM*	?
CCCCn1cc2c(c1-c1cccc(C)c1)c(=O)n(C)c(=O)n2C	-24%	-2	·	-6	10µM*	·
